Measurements as given in PubChem BioAssay (NCI).
Compounds without any hit were thinned out: in the full panel of roughly 79,000, 15% have a hit. Active and inactive are the calls of the source. Rule as the data show it: active = growth inhibition above about 70%; inactive = the rest.

Legend:
[1] = NCI Yeast Anticancer Drug Screen. Data for the wt1 strain (AID 149);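 also: 0% = growth of vehicle-treated wt1 cultures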; conditions: S. cerevisiae wt1 strain (SPY 50644) growth inhibition, hits give high values
Method in brief: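 wt1 strain grown with compound or vehicle; inhibition taken from the growth difference.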

[2] = NCI Yeast Anticancer Drug Screen. Data for the rad50EPP+ strain (AID 151);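 also: 0% = growth of vehicle-treated control cultures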; conditions: S. cerevisiae rad50 mutant strain, hits give high values
Method in brief: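 Measured: growth inhibition of rad50EPP+ yeast. Reference: vehicle-treated controls. Screen uses strains with defined genetic alterations in DNA damage repair or cell cycle control.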

[3] = NCI Yeast Anticancer Drug Screen. Data for the mgt1 strain (AID 153); conditions: S. cerevisiae mgt1 mutant growth inhibition, hits give high values
Method in brief: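 Compounds were applied to mgt1 mutant yeast, and growth was then compared against vehicle-treated control cultures to give percent inhibition.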

[4] = NCI Yeast Anticancer Drug Screen. Data for the rad50 strain (AID 155);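 also: 0% = growth of vehicle-only cultures of the same strain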; conditions: S. cerevisiae rad50 strain growth inhibition, hits give high values
Method in brief: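 DNA repair mutant yeast, compound exposure, growth read-out; inhibition is taken relative to vehicle.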

[5] = NCI Yeast Anticancer Drug Screen. Data for the mec2-1 strain (AID 157); conditions: S. cerevisiae mec2-1 strain, hits give high values
Method in brief: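 Compounds were applied to mec2-1 yeast cells. Their growth was then compared with that of vehicle-treated cultures to give growth inhibition.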

[6] = NCI Yeast Anticancer Drug Screen. Data for the rad14 strain (AID 159);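 also: 0% = growth of vehicle-treated control cultures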; conditions: S. cerevisiae rad14 strain growth inhibition, hits give high values
Method in brief: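 DNA repair-defective yeast, compound-exposed; % growth inhibition derived by comparison with vehicle-treated controls.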

[7] = NCI Yeast Anticancer Drug Screen. Data for the sgs1 mgt1 strain (AID 161);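 also: 0% = growth of cultures given vehicle only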; conditions: S. cerevisiae sgs1 mgt1 strain, hits give high values
Method in brief: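 Yeast cells carrying a defined DNA-repair defect were exposed to test compounds. Growth inhibition was measured relative to vehicle-treated controls.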

[8] = NCI Yeast Anticancer Drug Screen. Data for the cln2 rad14 strain (AID 165);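 also: 0% = growth equal to vehicle treated cultures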; conditions: S. cerevisiae cln2 rad14 strain, hits give high values
Method in brief: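 Strain: cln2 rad14 yeast, altered in cell cycle control and DNA damage repair. Read-out: growth inhibition vs vehicle.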

[9] = NCI Yeast Anticancer Drug Screen. Data for the bub3 strain (AID 167); conditions: S. cerevisiae bub3 mutant strain, hits give high values
Method in brief: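 In this screen, a yeast mutant lacking normal mitotic checkpoint function is challenged with compound. Relative growth versus vehicle gives the inhibition value.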

[10] = NCI Yeast Anticancer Drug Screen. Data for the wt2 strain (AID 169);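 also: 0% = growth of vehicle-treated yeast cultures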; conditions: S. cerevisiae wt2 strain growth inhibition, hits give high values
Method in brief: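 Growth of compound-treated yeast is measured and expressed as inhibition relative to vehicle-only controls.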

[11] = NCI Yeast Anticancer Drug Screen. Data for the mlh1 strain (AID 171);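 also: 0% = growth of vehicle-treated control cultures of the same strain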; conditions: S. cerevisiae mlh1 strain growth inhibition, hits give high values
Method in brief: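 Test agents were incubated with yeast bearing a defined DNA damage repair or cell cycle control alteration; values are growth inhibition normalised to vehicle-treated cultures.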

[12] = NCI Yeast Anticancer Drug Screen. Data for the sgs1 strain (AID 173);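 also: 0% = growth of vehicle-only control cultures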; conditions: S. cerevisiae sgs1 mutant, hits give high values
Method in brief: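 Strain with an altered DNA repair or cell cycle pathway exposed to compound. Growth then measured. Value = inhibition versus vehicle control.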

[13] = NCI Yeast Anticancer Drug Screen. Data for the mlh1 rad18 strain (AID 175); conditions: S. cerevisiae mlh1 rad18 strain growth inhibition, hits give high values
Method in brief: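 A repair-deficient yeast strain is exposed to test compound, and growth is scored relative to vehicle-treated controls.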

[14] = NCI Yeast Anticancer Drug Screen. Data for the rad18 strain (AID 177); conditions: S. cerevisiae rad18 mutant growth inhibition, hits give high values
Method in brief: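 DNA-repair-defective yeast; compound treatment; growth inhibition scored against vehicle.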

[15] = NCI Yeast Anticancer Drug Screen. Data for the rad52 strain (AID 147);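 also: 0% = growth of vehicle-treated control cultures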; conditions: S. cerevisiae rad52 mutant growth inhibition, hits give high values
Method in brief: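 Growth of repair-deficient yeast cells was compared between compound-treated and vehicle-treated cultures to give percent inhibition.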

[16] = at 5.0 µM (retest, dose inferred, filed as 0.5)
[17] = at 50.0 µM (retest, dose inferred, filed as 5.0)

Measured: growth inhibition

COC(=O)CSSCc1ccc([N+](=O)[O-])cc1
active: [1]; at 100.0 µM 83% | [2]; at 11.0 µM 70% | [2]; at 33.0 µM 93% | [2]; at 100.0 µM 98% | [3]; at 100.0 µM 98% | [4]; at 33.0 µM 85% | [4]; [17] 97% | [4]; at 50.0 µM 97.3% | [4]; at 100.0 µM 97% | [5]; [17] 96% | [5]; at 50.0 µM 96% | [5]; at 100.0 µM 97% | [6]; at 100.0 µM 98% | [7]; [17] 97% | [7]; at 50.0 µM 94.7% | [8]; [17] 89% | [8]; at 50.0 µM 93.6% | [9]; at 33.0 µM 71% | [9]; [17] 98% | [9]; at 50.0 µM 96% | [9]; at 100.0 µM 97% | [10]; at 100.0 µM 98% | [11]; at 100.0 µM 99% | [12]; at 33.0 µM 87% | [12]; at 100.0 µM 99% | [13]; [17] 98% | [13]; at 50.0 µM 94.4% | [14]; at 33.0 µM 83% | [14]; at 100.0 µM 97%
inactive: [1]; at 1.2 µM -1% | [1]; at 3.7 µM -2% | [1]; at 11.0 µM 3% | [1]; at 33.0 µM 24% | [2]; at 1.2 µM -2% | [2]; at 3.7 µM 13% | [3]; at 1.2 µM -1% | [3]; at 3.7 µM 1% | [3]; at 11.0 µM 16% | [3]; at 33.0 µM 44% | [4]; at 1.2 µM 4% | [4]; at 3.7 µM 20% | [4]; [16] 15% | [4]; at 11.0 µM 47% | [5]; at 1.2 µM -2% | [5]; at 3.7 µM 2% | [5]; [16] -8% | [5]; at 11.0 µM 14% | [5]; at 33.0 µM 37% | [6]; at 1.2 µM 0% | [6]; at 3.7 µM 8% | [6]; at 11.0 µM 20% | [6]; at 33.0 µM 48% | [7]; [16] 38% | [8]; [16] -10% | [9]; at 1.2 µM 1% | [9]; at 3.7 µM 5% | [9]; [16] 43% | [9]; at 11.0 µM 24% | [10]; at 1.2 µM 1% | [10]; at 3.7 µM -3% | [10]; at 11.0 µM 22% | [10]; at 33.0 µM 34% | [11]; at 1.2 µM -4% | [11]; at 3.7 µM 9% | [11]; at 11.0 µM 31% | [11]; at 33.0 µM 67% | [12]; at 1.2 µM -20% | [12]; at 3.7 µM -24% | [12]; at 11.0 µM 33% | [13]; [16] 69% | [14]; at 1.2 µM -2% | [14]; at 3.7 µM 19% | [14]; at 11.0 µM 48%

Cc1cc(CO)c(O)c(CNCc2cc(C)cc(CO)c2O)c1
inactive: [1]; at 1.2 µM 24% | [1]; at 3.7 µM 15% | [1]; at 11.0 µM 25% | [1]; at 33.0 µM 38% | [2]; at 1.2 µM -24% | [2]; at 3.7 µM -23% | [2]; at 11.0 µM -33% | [2]; at 33.0 µM -29% | [2]; at 100.0 µM -13% | [3]; at 1.2 µM -13% | [3]; at 3.7 µM -17% | [3]; at 11.0 µM -18% | [3]; at 33.0 µM -9% | [4]; at 1.2 µM 2% | [4]; at 3.7 µM 7% | [4]; [16] -25% | [4]; at 11.0 µM 2% | [4]; at 33.0 µM 19% | [5]; at 1.2 µM -14% | [5]; at 3.7 µM -7% | [5]; [16] -32% | [5]; at 11.0 µM -27% | [5]; at 33.0 µM -18% | [5]; [17] 42% | [6]; at 1.2 µM -16% | [6]; at 3.7 µM -29% | [6]; at 11.0 µM -42% | [6]; at 33.0 µM 35% | [7]; [16] -2% | [7]; [17] 22% | [8]; [16] -17% | [8]; [17] 48% | [9]; at 1.2 µM -14% | [9]; at 3.7 µM -6% | [9]; [16] -21% | [9]; at 11.0 µM -13% | [9]; at 33.0 µM -13% | [9]; [17] 52% | [9]; at 50.0 µM 68.8% | [10]; at 1.2 µM -8% | [10]; at 3.7 µM -11% | [10]; at 11.0 µM -12% | [10]; at 33.0 µM -8% | [11]; at 1.2 µM -27% | [11]; at 3.7 µM -30% | [11]; at 11.0 µM -13% | [11]; at 33.0 µM -7% | [12]; at 1.2 µM 3% | [12]; at 3.7 µM 8% | [12]; at 11.0 µM 9% | [12]; at 33.0 µM 40% | [13]; [16] 17%
active: [1]; at 100.0 µM 98% | [3]; at 100.0 µM 98% | [4]; [17] 88% | [4]; at 50.0 µM 89.5% | [4]; at 100.0 µM 98% | [5]; at 50.0 µM 77.2% | [5]; at 100.0 µM 98% | [6]; at 100.0 µM 97% | [7]; at 50.0 µM 90.6% | [8]; at 50.0 µM 72% | [9]; at 100.0 µM 98% | [10]; at 100.0 µM 98% | [11]; at 100.0 µM 98% | [12]; at 100.0 µM 99% | [13]; [17] 96% | [13]; at 50.0 µM 74.3%

CCCCCCCCCC/C=C\C(=O)O
active: [15]; at 100.0 µM 97% | [2]; at 100.0 µM 75% | [3]; at 100.0 µM 98% | [4]; at 50.0 µM 78% | [4]; at 100.0 µM 97% | [5]; [17] 74% | [5]; at 50.0 µM 79.8%
inactive: [15]; at 1.2 µM -3% | [15]; at 3.7 µM -1% | [15]; at 11.0 µM -9% | [15]; at 33.0 µM -13% | [2]; at 1.2 µM 0% | [2]; at 3.7 µM -1% | [2]; at 11.0 µM 0% | [2]; at 33.0 µM 62% | [3]; at 1.2 µM -36% | [3]; at 3.7 µM -10% | [3]; at 11.0 µM -22% | [3]; at 33.0 µM -9% | [4]; at 1.2 µM 15% | [4]; at 3.7 µM 10% | [4]; [16] 39% | [4]; at 11.0 µM -5% | [4]; at 33.0 µM 8% | [4]; [17] 68% | [5]; at 1.2 µM 4% | [5]; at 3.7 µM 5% | [5]; [16] 36% | [5]; at 11.0 µM -11% | [5]; at 33.0 µM 49%
